Laboratory results: PubChem BioAssay AID2796 (The Scripps Research Institute Molecular Screening Center, 2010)
In all, about 320,000 compounds went through this assay and about 8,000 (2.5%) were called active. What follows is part of a selection rich in actives, with near analogues and random picks from the rest. Unmarked numbers belong to inactive results. No stated cut-off is given here; in the data, active means activation above about 47%; inactive means the rest.

Biological target: Aryl hydrocarbon receptor (Homo sapiens) (UniProt P35869)
Experiment: AHR activators, primary screen, cell-based, luminescence, luciferase reporter, human (AID 2796);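 further: 0% = vehicle wells and 100% = reference agonist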
Details: AHR-responsive luciferase reporter cells, at 5 µM, active compounds read high

Aryl hydrocarbon receptor (Homo sapiens), sequence (P35869 whole entry, looked up): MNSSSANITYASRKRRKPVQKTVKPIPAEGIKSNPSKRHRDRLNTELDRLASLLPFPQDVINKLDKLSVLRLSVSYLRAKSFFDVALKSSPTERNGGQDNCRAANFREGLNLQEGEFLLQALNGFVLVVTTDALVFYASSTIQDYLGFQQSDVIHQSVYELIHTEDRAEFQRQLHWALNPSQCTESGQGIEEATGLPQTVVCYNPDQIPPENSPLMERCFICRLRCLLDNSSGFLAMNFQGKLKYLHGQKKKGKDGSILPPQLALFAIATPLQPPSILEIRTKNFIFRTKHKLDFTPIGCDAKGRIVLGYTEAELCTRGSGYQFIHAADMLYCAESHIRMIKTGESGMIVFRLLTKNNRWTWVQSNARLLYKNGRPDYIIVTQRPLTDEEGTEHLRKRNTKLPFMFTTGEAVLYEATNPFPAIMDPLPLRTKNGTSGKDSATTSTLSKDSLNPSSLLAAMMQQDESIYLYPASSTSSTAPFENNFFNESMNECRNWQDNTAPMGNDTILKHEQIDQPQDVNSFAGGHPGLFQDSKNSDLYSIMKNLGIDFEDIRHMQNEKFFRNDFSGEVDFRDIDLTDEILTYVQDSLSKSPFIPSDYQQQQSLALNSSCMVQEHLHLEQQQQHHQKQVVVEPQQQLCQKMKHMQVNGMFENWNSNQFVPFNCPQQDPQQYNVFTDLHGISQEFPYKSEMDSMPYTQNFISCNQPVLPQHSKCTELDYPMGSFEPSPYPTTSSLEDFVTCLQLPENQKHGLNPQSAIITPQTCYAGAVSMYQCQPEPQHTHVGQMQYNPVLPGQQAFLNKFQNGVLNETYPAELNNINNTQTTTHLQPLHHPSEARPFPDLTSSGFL

SMILES | activation
COc1ccc(-c2[nH]nc(-c3ccccc3)c2-c2nc3ccccc3[nH]2)cc1 | 4.79%
N#C/C(=C(/O)COC(=O)COc1ccc(Cl)cc1)c1nc2ccccc2[nH]1 | 24.9%
O=C(COc1ccc(F)cc1Br)NCC1COc2ccccc2O1 (centres undefined) | 2.44%
CC(C)[C@H](NC(=O)N1CC(=O)Nc2ccccc21)C(=O)N[C@@H](Cc1c[nH]c2ccccc12)C(=O)O | 10.6%
CCCc1c(C(=O)Nc2ccc(F)cc2)cnn1-c1ccccc1 | 69.9% (active)
Cc1ccc(Nc2nc(CSc3nnnn3-c3ccccc3)cc(=O)[nH]2)cc1 | 73.4% (active)
Cc1ccc2nc(Nc3ccccc3)cc(C)c2c1 | 26.6%
COc1cc(OC)c(C(=O)NCc2ccc3c(c2)OCO3)cc1OC | 14%
Cc1ccc(SCC2=NNC(=O)C2)cc1 | -1.28%
CC(=O)NCC(=O)N(C)C(C(=O)Nc1ccc2c(c1)OCCO2)c1ccccc1 (centres undefined) | 15%
O=C1C(=O)N(c2ccccc2)c2ccccc21 | 0.42%
Oc1ccccc1-c1cc(-c2ccc(Cl)cc2)n[nH]1 | 52.2% (active)
COc1cc(Cl)ccc1OCc1cc(C(=O)N2CC[C@@H]3CCCC[C@H]3C2)no1 | 6.28%
CC(c1ccco1)N(C(=O)COc1ccccc1[N+](=O)[O-])c1ccccn1 (centres undefined) | 1.97%
CCC(C)Sc1nc(C)nc2c1c(=O)n(C)c(=O)n2C (centres undefined) | 54% (active)
NC(=S)N/N=C/c1coc2cc(Cl)ccc2c1=O | 60.2% (active)
COc1ccc(C(=O)Nc2cc(S(=O)(=O)N3CCCC3)ccc2Cl)cc1 | 3.58%
CCOC(=O)c1ccc(-c2ccc(C(=O)Nc3cccnc3)o2)cc1 | 48.9% (active)
O=C(NC(=S)N1CCc2ccccc21)c1ccco1 | 8.66%
COC(=O)c1[nH]c2cccc(C)c2c1NC(=O)CN1CCCc2ccccc21 | 26.4%
CCCc1cc(=O)oc2c(C)c(OCC(=O)Nc3ccccn3)ccc12 | 2.02%
O=C1c2ccccc2C2=Nc3ccccc3SC(c3ccccc3F)C12 (centres undefined) | 74.3% (active)
Cc1cccc(CS(=O)(=O)c2ncc(Cl)c(C(=O)Nc3ccc(F)cc3)n2)c1 | 27.3%
OCc1n[nH]c(CO)n1 | -0.81%
Cc1ccc(NC(=O)CSc2cccc3cccnc23)c(C)c1 | 10.7%

SMILES | activation
C/C(=N\Nc1ncc(Cl)cc1Cl)c1cccs1 | 1.11%
CCCCNC(=S)N/N=C1\CCCCc2ccccc21 | 13.7%
O=C1CCCCC1Sc1ccc(Cl)cc1[N+](=O)[O-] (centres undefined) | 14.3%
Cc1c(NC(=O)c2cc(-c3ccc(Br)cc3)on2)c(=O)n(-c2ccccc2)n1C | -3.47%
CNc1nc(Nc2ccc(C)c(Cl)c2)nc(N)c1[N+](=O)[O-] | 38.2%
O=C(COC(=O)c1ccco1)Nc1ccc(Cl)cn1 | 10.9%
COc1ccc(CCNC(=O)C(=O)NCC2CCNCC2)cc1OC | -0.68%
CCN1/C(=C\c2ccc3ccccc3[n+]2CC)Sc2cc(C)ccc21 | -7.56%
CC(C)CCN1CCN(Cc2ccc(C(F)(F)F)cc2)CC1CCO (centres undefined) | 1.42%
O=C(Nc1ccc2c(c1)OCO2)c1sc2cc(Cl)ccc2c1Cl | 33.1%
C=CCOc1c(Br)cc(/C=N\n2nnnc2N)cc1OC | 115% (active)
Cc1nn(C)cc1C(=O)NNC(=S)Nc1ccc(Cl)cc1 | 29.1%
Cc1c2cnn(-c3ccccc3)c(=O)c2c(C)n1CCCC(=O)N1CCN(C)CC1 | -2.09%
CCC(C(=O)N1CCN(S(=O)(=O)c2sc(C(=O)O)c(C)c2C(=O)O)CC1)c1ccccc1 (centres undefined) | -0.9%
CCCCOc1ccc(NC(=O)CSCC(=O)OCC)cc1 | -0.97%
Cc1nn2c3cc(N4CCOCC4)ccc3nc2c2ccccc12 | 144% (active)
Cc1ccc(-n2ncc3c(Nc4cccc(C(=O)O)c4)ncnc32)cc1 | -0.95%
O=C(COC(=O)c1ccc[nH]c1=O)Nc1ccc2c(c1)OC(F)(F)O2 | 0.45%
CC1CCc2c(sc3nc4n(c(=O)c23)CCS4)C1 (centres undefined) | -1.18%
C=CCNC(=S)NNC(=O)c1cc(Cl)ccc1OC | 52.7% (active)
CN(C)C(=O)COC(=O)c1cccc(S(=O)(=O)N2CC3(C)CC2CC(C)(C)C3)c1 (centres undefined) | -0.48%
CC1Cc2ccccc2N1CC(=O)Nc1ccc(S(N)(=O)=O)cc1 (centres undefined) | 3.1%
CC1CCCN(S(=O)(=O)c2ccc(N(C(=O)c3cnccn3)C(C(=O)NC3CCCCC3)c3cccs3)cc2)C1 (centres undefined) | 2.59%
COc1ccc(N2C(=O)C3C(C2=O)C(C(=O)c2ccccc2)N2CCCC32)cc1 (centres undefined) | 5.21%
